An excerpt weighted towards active compounds, which were near 19% of everything screened.
TDP1 block = blocks human tyrosyl-DNA phosphodiesterase 1; Q9NUW8; recombinant TDP1, AlphaScreen DNA substrate cleavage; Potency, µM (doses to about 130 µM), actives largely listed as inhibitors; 0.28% of 350,000 active; AID 485290; note: nearly all actives have a fitted effect of over 40% in size
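AlphaScreen read-out: signal falls as enzyme removes the 3' tyrosine-FITC from a 5'-biotinylated DNA oligo (15 nM, 5 min, RT). Enzyme was E. coli-made recombinant Tdp1 at 1 nM, exposed to compound for 15 min beforehand; beads 10 ug/ml, 10 min.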
VP16 counter = inhibits Gal4-VP16 luciferase reporter, ROR gamma counter-screen; Drosophila S2 Gal4-VP16 UAS-luciferase, luminescence, 20 h; Potency, µM (doses to about 53.6 µM), usual class: inhibitors; 3.5% of 310,000 active;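 note: Gal4-VP16 expression switched on by copper sulfate through the metallothionein promoter; nearly all actives have a fitted effect of over 50% in size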
DT40 TDP1 no CPT = qHTS for Inhibitors of human tyrosyl-DNA phosphodiesterase 1 (TDP1): qHTS in cells in absence of CPT | DT40 Tdp1-/- hTDP1 cells, no CPT, ATP luminescence, 48 h | Potency, µM (series often up to 46.2 µM), hits mostly inhibitors | 15% of 420,000 active; note: nearly all actives have a fitted effect of over 55% in size
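Growth of hTDP1-complemented DT40 Tdp1-knockout cells is measured by ATP luminescence after at least 48 hr compound exposure at 37 °C, with DMSO substituting for the 20 nM CPT used in the parallel screen.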
RORg inh = blocks mouse ROR gamma transcriptional activity. P51450. Drosophila S2 Gal4-RORgamma UAS-luciferase reporter, 20 h. Potency, µM (highest dose often 53.6 µM), hits mostly inhibitors. 5.4% of 310,000 active. AID 2551; note: nearly all actives have a fitted effect of over 60% in size
Target sequence (P51450 whole entry, looked up, the tested form may be a part): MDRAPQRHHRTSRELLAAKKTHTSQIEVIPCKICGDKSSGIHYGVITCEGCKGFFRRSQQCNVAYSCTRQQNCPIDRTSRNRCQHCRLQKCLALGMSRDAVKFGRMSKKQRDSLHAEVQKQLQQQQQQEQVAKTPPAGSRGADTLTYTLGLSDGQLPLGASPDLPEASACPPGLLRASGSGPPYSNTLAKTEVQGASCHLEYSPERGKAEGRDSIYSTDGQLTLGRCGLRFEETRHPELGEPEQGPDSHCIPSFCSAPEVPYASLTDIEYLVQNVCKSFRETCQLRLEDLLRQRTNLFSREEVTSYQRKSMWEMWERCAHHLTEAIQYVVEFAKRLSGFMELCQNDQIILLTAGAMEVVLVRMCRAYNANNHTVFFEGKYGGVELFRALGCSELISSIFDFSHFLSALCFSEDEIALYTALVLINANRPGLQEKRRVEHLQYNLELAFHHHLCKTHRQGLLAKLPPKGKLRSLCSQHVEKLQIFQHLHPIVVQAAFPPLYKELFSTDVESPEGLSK
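Drosophila Schneider cells stably carrying a metallothionein-driven Gal4 DBD–ROR gamma fusion and a UAS-Photinus luciferase reporter were exposed to compound for 1 hr, then induced with copper sulfate (700 uM final) for 20 hr at ambient temperature before luminescence reading.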
TDP1 cell CPT = DT40-hTDP1 cell growth loss with CPT; chicken DT40 Tdp1-/-;hTDP1 cells + 20 nM CPT, ATP luminescence, 48 h; Potency, µM (top dose mostly 46.2 µM), hits mostly inhibitors; 12% of 420,000 active; note: nearly all actives have a fitted effect of over 55% in size
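Chicken DT40 Tdp1-/- cells stably complemented with human TDP1 were seeded at 400 cells/well in medium containing 20 nM camptothecin, exposed to pin-transferred compounds, and grown at 37 °C for at least 48 hr. Viability was read as ATP luminescence.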
A number is an active result; – = inactive; ? = inconclusive; · = not tested or not shown; ! = not active in a repeat; [ ] = remark or other dose. Calls come from the whole dose curve; as a rule, active = well fitted curve in the direction sought with a large enough effect; inconclusive = small, poorly fitted or top-dose-only effect, or another doubt; inactive = no such curve, though single readings can be large; an effect the other way counts as inactive or inconclusive.

SMILES	TDP1 block	VP16 counter	DT40 TDP1 no CPT	RORg inh	TDP1 cell CPT
CCN(c1ccccc1)S(=O)(=O)c1ccc(C(=O)Nc2nnc(C3CC3)o2)cc1	–	0.56µM	18µM	0.25µM	21µM
NC(=O)NC(CC(=O)OCC(=O)NC(=O)NCc1ccco1)c1ccc(Cl)cc1 (configuration not stated)	–	–	–	–	–
Cc1ccc(C(C)C)c(OCCCCN2CCNCC2)c1	·	–	16µM	–[1.91 µM]	15µM
CCOc1ccc(S(=O)(=O)NCCc2sc(-c3ccc(C)cc3)nc2C)cc1	–	·	16.4µM	·	?
Cc1noc(-c2ccc(C(F)(F)F)cc2)c1NC(=O)Nc1ccc(Cl)cc1	–	?	3.66µM	?	4.61µM
C[C@H]1CN([C@@H](C)CO)C(=O)c2cc(/C=C/c3ccccc3)cnc2O[C@H]1CN(C)C(=O)c1cccc(F)c1	·	·	23µM	·	?
COc1ccc(S(=O)(=O)Nc2ccccc2-c2nnn(CC(=O)Nc3ccccc3OC)n2)cc1	–	?	8.2µM	–[10 µM]	6.5µM
Cc1cc(C(=O)N/N=C/c2cc(Br)cc(Br)c2OC(=O)c2cccc(F)c2)n[nH]1	–	–	5.8µM	3.5µM	5.8µM
CCc1ccc(/C=C2/SC(=S)N(CCCC(=O)Nc3ccccc3C(=O)O)C2=O)cc1	–	–	–	–	–
CCOC(=O)C1=CCN(S(=O)(=O)c2cccc(Cl)c2)C1c1cccc(F)c1 (configuration not stated)	·	·	21µM	·	21µM
Cc1ccc(O)c(NC(=O)CSc2n[nH]c(-c3ccccc3)n2)c1	–	?	16µM	?	?
Cc1nc2c(-c3ccccc3)c[nH]n2c(=O)c1Cc1ccccc1	–	–	23µM	–	23µM
Cc1cc2nc(C)c(Cc3ccccc3)c(=O)n2[nH]1	–	–	–	?	–
COc1ccc2nc3ccccc3nc2c1NC(=O)c1ccc(Cl)cc1	–	–	–	–	–
C[C@@H]1CCCCO[C@@H](CN(C)CC2CCCCC2)[C@@H](C)CN([C@H](C)CO)C(=O)c2cc(NS(=O)(=O)c3ccc(Cl)cc3)ccc2O1	·	·	13µM	·	16µM
Cc1cc(NC(=O)CSCC(=O)Nc2ccc(C)c(C)c2)no1	–	·	–	·	–
[O-][N+]1=C(c2cccs2)CN(O)C1	–	–	–	–	–
COc1cccc(NC(=O)C2CCN(S(=O)(=O)c3ccc4[nH]c5c(c4c3)CCCCC5)CC2)c1	–	·	?	·	?
Fc1ccc(C(c2nnc(-c3ccccc3)o2)N2CCN(c3ccccc3)CC2)c(Cl)c1 (configuration not stated)	–	·	20.6µM	·	?
COc1ccc(CCNC(=O)CSc2nc3c(c(=O)n(C)c(=O)n3C)n2C(C)C)cc1OC	–	–	–	–	–
Cc1ccc(Nc2cccccc2=O)cc1	–	–	?	?	21µM
Cc1c(O)ccc(C(=O)CN2CCN(Cc3ccccc3)CC2)c1O	–	–	–	–	–
O=C1NC[C@H](Cc2ccc(O)cc2)N(C[C@@H]2CCCN2C[C@H](Cc2ccccc2)N2C[C@H](Cc3ccccc3)N(CCc3ccccc3)C(=O)C2=O)C1=O	·	·	–	·	–
c1ccc(Oc2ncnc3sccc23)cc1	–	–	–	–	–
COc1ccc(NC(=O)C(=O)N2N=C(C(C)C)CC2(O)C(F)(F)F)cc1 (configuration not stated)	–	?	5.01µM	7.94µM	5.8µM
SMILES	TDP1 block	VP16 counter	DT40 TDP1 no CPT	RORg inh	TDP1 cell CPT
COc1cc2cc(CN(Cc3cccs3)C(=S)Nc3ccccc3)c(=O)[nH]c2cc1OC	–	–	21µM	–	?
NC(=S)NN=C1c2ccccc2-c2cc(Br)ccc21	·	·	3.7µM	·	5.2µM
COc1cc(NC(=O)CC2C(=O)N(c3ccccc3)C(=O)N2Cc2ccc(F)cc2)cc(OC)c1 (configuration not stated)	–	·	14.6µM	·	13µM
CCOc1cc(NC(=S)NCC(C)C)c(OCC)cc1NC(=O)c1ccco1	–	7.9µM	?	5µM	15µM
CCNc1nc(C#N)nc(N2CCOCC2)n1	–	·	12.6µM	·	?
CCOC(=O)c1c[nH]c(=O)c(Br)c1O	–	–	–	–	–
COc1ccccc1Cn1c(CNS(=O)(=O)c2c(C)cc(C)cc2C)nc2cccnc21	–	·	16µM	·	16µM
COC(=O)C1=C(C)N(Cc2ccccc2)C(=NCc2ccccc2)N[C@H]1c1cccc(C(F)(F)F)c1	–	·	5.8µM	·	5.8µM
CCn1c(SCC#N)nc2cc(S(=O)(=O)N3CCOCC3)ccc21	–	–	–	–	–
O=C1N[C@@H](Cc2ccccc2)C(=O)N2[C@H]1C[C@]1(Br)c3ccccc3N(S(=O)(=O)c3ccc(F)cc3)[C@H]21	·	·	?	·	18µM
CCOC(=O)c1cnn(-c2nc(C)cc(C)n2)c1N	–	–	–	–	–
O=C(Nc1ccc(N2CCN(c3ncccc3C(F)(F)F)CC2)nc1)c1cccs1	–	–	20.6µM	?	18.4µM
Cc1ccc(-c2nc3ccc(Cl)cn3c2Nc2ccc3c(c2)OCCO3)o1	–	·	16.4µM	·	20.6µM
N#C/C(=C\c1ccc(O)c(O)c1)C(=O)NCCCc1ccccc1	–	11µM	4.1µM	22µM!	?
CC1Cc2ccccc2N1S(=O)(=O)c1nnc(NC(=O)c2ccccc2)s1 (configuration not stated)	–	·	?	·	?
COc1cc2ncnc(Nc3cccc(Br)c3)c2cc1OC	–	–	?	?	17µM
O=C(CN1CC(=O)Oc2ccccc21)OCC(=O)c1ccc(Br)cc1	·	·	?	·	21µM
CC(SCCc1ccccn1)C(=O)O (configuration not stated)	–	–	–	–	–
OC(c1cc(-c2cccc(Cl)c2)nc2ccccc12)C1CCCCN1 (configuration not stated)	·	·	2.6µM	·	16µM
O=C(Nc1cccnc1Cl)c1cc(-c2ccco2)on1	–	–	–	–	–
Cc1ccccc1CNCCCSc1nnnn1C	–	·	–	·	–
CCOC(=O)C1C(C(=O)OC)=C(c2ccc(F)cc2)c2ccccc2N1S(=O)(=O)C(F)(F)F (configuration not stated)	–	–	?	–	?
COc1ccc(OC)c(NC(=O)c2cccc(N3C(=O)C4C5C=CC(C6CC56)C4C3=O)c2)c1 (configuration not stated)	–	–	12µM	?	16µM
Nc1nnc(SCC(=O)N2CCN(Cc3ccccc3)CC2)s1	–	–	–	–	–
NC(=O)C1CCN(CCC(=O)Nc2cccc(Cl)c2)CC1	–	–	–	–	–
C=C(C)c1cccc(C(C)(C)NC(=O)N(C)C2CCN(C)CC2)c1	–	–	–	–	–
CN(Cc1ccccc1)C(=O)c1ccc2c(c1)NC(=O)C(N1CCOCC1)S2 (configuration not stated)	–	–	?	–	?
CC1=NN(C(N)=S)C(=O)C1N=Nc1ccccc1C(=O)O (configuration not stated)	·	–	–	–[1.91 µM]	–

Compound activity deposited in PubChem by National Center for Advancing Translational Sciences (NCATS).
